“And” between values parts separate entries of the source, which are not always exact repeats. Identical values can stand only once. Inconclusive results are not listed. A call without a number means that no potency is given here. The source made the active and inactive calls. Calls come from the whole dose curve; as a rule, active = well fitted cell-killing curve with a large enough effect; inconclusive = small, poorly fitted or top-dose-only effect; inactive = flat fitted curve, though single readings scatter.
Test: Cellular viability qHTS for adrenocortical cancer (ACC) cell line SW-13 (AID 1963989); note: nearly all actives have a fitted effect of over 65% in size;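 for activity (max response): cells grown in serum-free medium with ITS supplement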
Conditions: SW-13 ACC cells viability, CellTiter-Glo, 48 h; activity (max response): active compounds read low
In short: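 48 h treatment, SW-13 in ITS/DMEM serum-free; doses up to 46 uM; readout CellTiter-Glo luminescence; curve fit four-parameter logistic.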
Potency is the fitted concentration of half-maximal effect.

Row | SMILES | activity (max response) | Potency
1 | O=C(CBr)N1CC([N+](=O)[O-])([N+](=O)[O-])C1 | 7.48% (inactive) | 
2 | CCOC(=O)C(c1c(O)c2ccccc2oc1=O)c1c(O)c2ccccc2oc1=O | 16.4% (inactive) | 
3 | CC(=O)[C@H]1CC[C@H]2[C@@H]3CC[C@H]4C[C@](C)(O)CC[C@]4(C)[C@H]3CC[C@]12C | 7.79% (inactive) | 
4 | CCC(=O)C(CCN(C)C)(c1ccccc1)c1ccccc1 | -1.08% (inactive) | 
5 | CC(C)[C@]12O[C@H]1[C@@H]1O[C@@]13[C@@]1(C)CCC4=C(COC4=O)[C@@H]1C[C@@H]1O[C@@]13C2=O |  | 0.141 µM (active)
6 | O=c1n(Cl)c(=O)n(Cl)c(=O)n1Cl | 8.14% (inactive) | 
7 | CC(=O)N1N=C(c2ccc(N)cc2)c2cc3c(cc2C[C@H]1C)OCO3 | -25.9% (inactive) | 
8 | COc1cc(CC#N)cc(OC)c1OC | 12% (inactive) | 
9 | O=C(CCCN1CCC(n2c(=O)[nH]c3ccccc32)CC1)c1ccc(F)cc1 | -18.7% (inactive) | 
10 | O=C(O)C1=CCCN(CCOC(c2ccc(C(F)(F)F)cc2)c2ccc(C(F)(F)F)cc2)C1 | -19.1% (inactive) | 
11 | C[C@@H]1CC[C@H]2[C@@H](C)C(=O)O[C@@H]3O[C@@]4(C)CC[C@@H]1[C@]32OO4 | -4.33% (inactive) and -19.2% (inactive) | 
12 | CC(C(O)c1ccccc1)N(C)C/C=C/c1ccccc1 (stereo unspecified) | -14.5% (inactive) | 
13 | CC[C@@H](CO)NC(=O)[C@@H]1C=C2c3cccc4[nH]cc(c34)C[C@H]2N(C)C1 | -27.7% (inactive) | 
14 | CC(CCc1ccccc1)NC(C)C(O)c1ccc(O)cc1 (stereo unspecified) | -14.3% (inactive) | 
15 | COc1ccc2c(C(=O)c3ccc(Cl)cc3)c(C)n(CC(=O)O)c2c1 | 8.1% (inactive) | 
16 | CCCCCCCCCC(CC)c1ccc(S(=O)(=O)O)cc1 (stereo unspecified) |  | 31.6 µM (active)
17 | C[C@]12CC[C@H]3[C@@H](CCC4=CC(=O)CC[C@@H]43)[C@@H]1CC[C@@H]2OC(=O)CCC1CCCCC1 | -4.2% (inactive) | 
18 | CN1C(=S)CN=C(c2ccccc2)c2cc(Cl)ccc21 | -3.17% (inactive) | 
19 | CC(Cc1ccc2c(c1)OCO2)NO (stereo unspecified) | -5.75% (inactive) | 
20 | COC(=O)[C@]12CCC(C)(C)C[C@H]1[C@H]1C(=O)C=C3[C@@]4(C)C=C(C#N)C(=O)C(C)(C)[C@@H]4CC[C@@]3(C)[C@]1(C)CC2 |  | 6.31 µM (active)
21 | CCOC(=O)c1cncn1C(C)c1ccccc1 (stereo unspecified) | 4.76% (inactive) | 

Test: Cellular viability qHTS for adrenocortical cancer (ACC) cell line NCI-H295R (AID 1963990); note: nearly all actives have a fitted effect of over 60% in size
Conditions: CellTiter-Glo ATP luminescence, 48 h; series mostly up to 46.1 µM
In short: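 Compound titrations (up to 46 uM final) are applied to NCI-H295R cultures for 48 h at 37C. Viable cell number is estimated by CellTiter-Glo signal, normalised to DMSO and doxorubicin controls.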

Row | SMILES | Potency
22 | O=C(CBr)N1CC([N+](=O)[O-])([N+](=O)[O-])C1 | inactive
23 | O=C1C(I)=CC(=C(c2cc(I)c(O)c(I)c2)c2ccccc2C(=O)O)C=C1I | 20.6 µM (active)
24 | CCN(CC)CCN1C(=O)CN=C(c2ccccc2F)c2cc(Cl)ccc21 | inactive
25 | C[C@]12CC[C@H]3[C@@H](CCC4=CC(=O)CC[C@@H]43)[C@@H]1CC[C@@H]2OC(=O)CCc1ccco1 | 18.4 µM (active)
26 | CCOC(=O)C(c1c(O)c2ccccc2oc1=O)c1c(O)c2ccccc2oc1=O | inactive
27 | CC(C)(C)CC(C)(C)c1ccc(O)cc1 | 8.91 µM (active) and 13 µM (active)
28 | CC(O)(CS(=O)(=O)c1ccc(F)cc1)C(=O)Nc1ccc(C#N)c(C(F)(F)F)c1 (stereo unspecified) | inactive
29 | CC(=O)[C@H]1CC[C@H]2[C@@H]3CC[C@H]4C[C@](C)(O)CC[C@]4(C)[C@H]3CC[C@]12C | inactive
30 | O=c1[nH]c2ccccc2n1C1CCN(CCCC(c2ccc(F)cc2)c2ccc(F)cc2)CC1 | 23.1 µM (active)
31 | CCC(=O)C(CCN(C)C)(c1ccccc1)c1ccccc1 | inactive
32 | C=CC[C@]1(O)CC[C@H]2[C@@H]3CCC4=CC(=O)CCC4=C3C=C[C@@]21C | inactive
33 | CC(C)[C@]12O[C@H]1[C@@H]1O[C@@]13[C@@]1(C)CCC4=C(COC4=O)[C@@H]1C[C@@H]1O[C@@]13C2=O | 0.631 µM (active)
34 | O=c1n(Cl)c(=O)n(Cl)c(=O)n1Cl | inactive
35 | O=c1oc2ccccc2c(O)c1C(CC(O)c1ccc(-c2ccc(Br)cc2)cc1)c1ccccc1 (stereo unspecified) | 18.4 µM (active)
36 | NC1=NC(=O)C(c2ccccc2)O1 (stereo unspecified) | inactive
37 | CCOC(=O)C1(c2ccccc2)CCN(CCc2ccc(N)cc2)CC1 | inactive
38 | C=C(C)[C@H]1CN[C@H](C(=O)O)[C@H]1CC(=O)O | inactive
39 | CC(=O)N1N=C(c2ccc(N)cc2)c2cc3c(cc2C[C@H]1C)OCO3 | inactive
40 | C[C@@H]1CC2=CC(=O)CC[C@@H]2[C@H]2CC[C@@]3(C)[C@@H](CC[C@]3(C)O)[C@@H]21 | inactive
41 | COc1cc(CC#N)cc(OC)c1OC | inactive

Row | SMILES | Potency
42 | CC#C[C@]1(O)CC[C@H]2[C@@H]3C[C@H](C)C4=CC(=O)CC[C@]4(C)[C@H]3CC[C@@]21C | 8.2 µM (active)
43 | O=C(CCCN1CCC(n2c(=O)[nH]c3ccccc32)CC1)c1ccc(F)cc1 | inactive
44 | C=C[C@H]1CN2CCC1C[C@@H]2[C@@H](O)c1ccnc2ccccc12 (stereo partly specified) | inactive
45 | O=C(O)C1=CCCN(CCOC(c2ccc(C(F)(F)F)cc2)c2ccc(C(F)(F)F)cc2)C1 | inactive
46 | C[C@@H]1CC[C@H]2[C@@H](C)C(=O)O[C@@H]3O[C@@]4(C)CC[C@@H]1[C@]32OO4 | inactive
47 | O=C1NCN(c2ccccc2)C12CCN(CCCOc1ccc(F)cc1)CC2 | inactive
48 | CC(N[C@H]1C[C@@H]1c1ccccc1)c1ccc2c(c1)OCCO2 (stereo partly specified) | inactive
49 | CC(C(O)c1ccccc1)N(C)C/C=C/c1ccccc1 (stereo unspecified) | inactive
50 | CC[C@@H](CO)NC(=O)[C@@H]1C=C2c3cccc4[nH]cc(c34)C[C@H]2N(C)C1 | inactive
51 | CC(CCc1ccccc1)NC(C)C(O)c1ccc(O)cc1 (stereo unspecified) | inactive
52 | COc1ccc2c(C(=O)c3ccc(Cl)cc3)c(C)n(CC(=O)O)c2c1 | inactive
53 | CCCCCCCCCC(CC)c1ccc(S(=O)(=O)O)cc1 (stereo unspecified) | 25.1 µM (active)
54 | CCOC(C(=O)OCCN(C)C)(c1ccccc1)c1ccccc1 | inactive
55 | COP(=S)(OC)SCN1C(=O)c2ccccc2C1=O | inactive
56 | C[C@]12CC[C@H]3[C@@H](CCC4=CC(=O)CC[C@@H]43)[C@@H]1CC[C@@H]2OC(=O)CCC1CCCCC1 | inactive
57 | CN1C(=S)CN=C(c2ccccc2)c2cc(Cl)ccc21 | inactive
58 | CC(Cc1ccc2c(c1)OCO2)NO (stereo unspecified) | inactive
59 | CC(C)(NC(=O)O[C@@H]1CN2CCC1CC2)c1csc(-c2ccc(F)cc2)n1 | inactive
60 | COC(=O)[C@]12CCC(C)(C)C[C@H]1[C@H]1C(=O)C=C3[C@@]4(C)C=C(C#N)C(=O)C(C)(C)[C@@H]4CC[C@@]3(C)[C@]1(C)CC2 | 3.98 µM (active)
61 | CCOC(=O)c1cncn1C(C)c1ccccc1 (stereo unspecified) | inactive

Source: PubChem BioAssay (NCATS)
